Test results reported in PubChem BioAssay AID624417 (National Center for Advancing Translational Sciences (NCATS), 2012).
The whole screen tested about 410,000 compounds, of which about 6,400 (1.6%) were called active. Not shown: some 20% with an inconclusive outcome. Calls come from the whole dose curve; as a rule, active = well fitted inhibition curve with a large enough effect; inconclusive = small, poorly fitted or top-dose-only effect; inactive = no such curve, though single readings can be large or run the other way. What follows is part of a selection rich in actives, with near analogues and random picks from the rest. A call without a number means that no potency is given here.
Note: nearly all actives have a fitted effect of over 55% in size.
Potency is the fitted concentration of half-maximal effect.

The molecules below were run against Glucagon-like peptide 1 receptor (Homo sapiens) (UniProt P43220) (assay: qHTS of GLP-1 Receptor Inverse Agonists (Inhibition Mode)). Settings: HEK293 GLP-1R CRE-luciferase, luminescence, 24 h, GLP-1R form is constitutively active; series mostly up to 38.3 µM.
Glucagon-like peptide 1 receptor (Homo sapiens), sequence (P43220 whole entry, looked up): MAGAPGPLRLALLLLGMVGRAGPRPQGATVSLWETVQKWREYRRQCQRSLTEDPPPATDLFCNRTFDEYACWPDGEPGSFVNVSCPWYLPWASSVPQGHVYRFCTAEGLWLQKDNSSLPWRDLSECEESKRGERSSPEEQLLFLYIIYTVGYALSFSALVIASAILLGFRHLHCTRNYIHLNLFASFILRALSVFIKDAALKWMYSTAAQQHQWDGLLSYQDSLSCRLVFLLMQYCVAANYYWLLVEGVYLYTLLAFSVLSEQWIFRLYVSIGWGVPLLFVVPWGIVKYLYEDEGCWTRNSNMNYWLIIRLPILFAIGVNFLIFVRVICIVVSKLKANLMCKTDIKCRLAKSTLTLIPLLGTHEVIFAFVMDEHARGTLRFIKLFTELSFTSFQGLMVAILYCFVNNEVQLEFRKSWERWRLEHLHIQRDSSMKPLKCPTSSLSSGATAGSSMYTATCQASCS
Summary of the method: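 Constitutively active GLP-1R drives a cAMP-responsive luciferase in stably transfected HEK293 cells; test compounds are added after overnight (12 h) attachment and left 24 hr, and signal loss in luminescence marks inhibition.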
N#C/C(=C(/O)COc1cccc2ccccc12)c1nc2ccccc2[nH]1 was tested, and the Potency was “inactive”.
In the case of COc1ccc(Cl)cc1NC(=O)CSc1nc2ccccc2c2nc(-c3ccccc3)nn12, the Potency was “inactive”.
With C/C(=N/NC(=S)Nc1ccccc1)c1ccc2c(c1)OCO2 the Potency was 3.16 µM (active).
For Cc1cccc(C)c1NC(=O)C(c1cccc2ccccc12)n1c(=O)c(-c2ccco2)nc2ccccc21 (centres undefined), the Potency was “inactive”.
O=C(O)c1ccccc1C(=O)Nc1nc(-c2ccccc2)cs1 was tested, and the Potency was “inactive”.
With N#CC1(Nc2ccc3c4c(cccc24)CC3)CCCCC1 the Potency was “inactive”.
With C[C@H]1CN([C@@H](C)CO)C(=O)CCCn2cc(nn2)CO[C@@H]1CN(C)S(=O)(=O)c1cccs1 the Potency was “inactive”.
In the case of CN(c1ccccc1)S(=O)(=O)c1cccc(C(=O)NNC(=O)c2ccncc2)c1, the Potency was “inactive”.
With Nc1ncnc2c1ncn2[C@@H]1O[C@H](C(=O)NS(=O)(=O)c2c(Cl)nc3sccn23)[C@@H](O)[C@H]1O the Potency was “inactive”.
COC(=O)c1ccc2nc(-c3ccc(C)cc3)c(Cc3ccc(OC)cc3C)n2c1 was tested, and the Potency was “inactive”.
Cc1cccc(CN2CCN(C3CN(Cc4ccccc4)S(=O)(=O)C3)CC2)c1 (centres undefined) was tested, and the Potency was “inactive”.
In the case of c1ccc(C[C@H]2CNCCN2CCC23CC4CC(CC(C4)C2)C3)cc1, the Potency was 10 µM (active).
In the case of C[C@@H]1Cn2cnc(C(=O)Nc3ccc(CNC(=O)OC(C)(C)C)cc3)c2C(=O)N1, the Potency was “inactive”.
For CCCCNC(=O)OC1CC2CC1[C@H]1CCCCN1C2=O (some centres undefined), the Potency was “inactive”.
For Cc1cc(Cl)ccc1OCC(=O)N(Cc1ccc(N(C)C)cc1)C1CCS(=O)(=O)C1 (centres undefined), the Potency was “inactive”.
With CCOc1c(Br)cc(/C=C2\C(=O)N(CCC#N)N=C2C)cc1OC the Potency was “inactive”.
For COc1ccc(-c2nn(-c3ccccc3)cc2/C=C\C(=O)Nc2ccc(C(=O)O)cc2)cc1, the Potency was “inactive”.
With COc1cc(/C=C2/C(=O)NN(c3cccc(Cl)c3)C2=O)cc(Br)c1O the Potency was 5.01 µM (active).
CC(=O)c1ccc(Nc2nc(C(N)c3ccccc3Cl)cs2)cc1 (centres undefined) was tested, and the Potency was “inactive”.
For O=S(=O)(c1cccc(C(F)(F)F)c1)N1c2ccccc2-n2cccc2C1c1cccnc1 (centres undefined), the Potency was 10 µM (active).
With Nc1cc(=O)c2[nH]cnc2[nH]1 the Potency was “inactive”.
In the case of CCCCn1nnnc1C1(C)CCC(=O)N1Cc1ccc(OC)c(OC)c1 (centres undefined), the Potency was “inactive”.
With CC(C)C[C@H]1CNC(=O)C(=O)N1C[C@H]1CCCN1C[C@H](Cc1ccc(O)cc1)N1C[C@H](CC(C)C)N(CC2CCCCCC2)C(=O)C1=O the Potency was “inactive”.
For NC(=O)c1ccc(NC(=O)COC(=O)C(Cc2ccccc2)NC(=O)c2ccccc2)cc1 (centres undefined), the Potency was “inactive”.
CC(C)OC(=O)CC(=O)CC(O)c1cccc([N+](=O)[O-])c1 (centres undefined) was tested, and the Potency was “inactive”.
For CCCCn1c(CN2CCN(CCO)CC2)nc2ccccc21, the Potency was “inactive”.
For CCCCCN(C(=O)NC(=O)Nc1ccccc1OC)S(C)(=O)=O, the Potency was “inactive”.
Cc1ccc(S(=O)(=O)N2CCN(c3ccccc3)CC2)cc1C was tested, and the Potency was “inactive”.
For O=C(O)/C=C/C(=O)NNc1ccc([N+](=O)[O-])cc1, the Potency was 8.91 µM (active).
O=[N+]([O-])c1ccc(N2CCOCC2)cc1 was tested, and the Potency was “inactive”.
With O=C(Nc1ccc(F)cc1)c1ccc(S(=O)(=O)NCc2cccnc2)cc1 the Potency was “inactive”.
COc1ccc(CNC(=O)COC(=O)c2c(C)nn(-c3ccccc3)c2C)cc1OC was tested, and the Potency was “inactive”.
CCCOc1ccc(F)cc1-c1cc(C(=O)Nc2ccc(F)cc2)[nH]n1 was tested, and the Potency was “inactive”.
In the case of O=C(NC1CCCCC1)C1CCCN(S(=O)(=O)c2ccc(Br)s2)C1 (centres undefined), the Potency was “inactive”.
In the case of O=C(O)c1cccc(N=NN2CCCCCC2)c1, the Potency was 3.55 µM (active).
For Oc1c(CN2CCN(c3ccc(F)cc3)CC2)cc(Cl)c2cccnc12, the Potency was 2.51 µM (active).
In the case of Cn1c(=O)c2c(nc(SCC(=O)Nc3ccccc3N3CCCCC3)n2C)n(C)c1=O, the Potency was “inactive”.
O=C(O)C1=C(C(=O)O)C2CCC1C2 was tested, and the Potency was “inactive”.
Cc1noc(C)c1CSCC(=O)Nc1nc2ccc(Oc3ccccc3)cc2s1 was tested, and the Potency was 7.94 µM (active).
Cc1ccc(S(=O)(=O)NCCC(=O)Nc2ccc(C)c(Cl)c2)cc1C was tested, and the Potency was 7.08 µM (active).
In the case of Cc1noc(C)c1C(=O)N1CCC1(C)C(=O)NS(=O)(=O)c1ccc(C#N)cc1 (centres undefined), the Potency was “inactive”.
In the case of CC(=O)C1=CCC(c2ccccc2)N(S(=O)(=O)c2ccc(C)cc2)C1 (centres undefined), the Potency was “inactive”.
Cc1[nH]c2ccccc2c1C(=O)CSCC(=O)O was tested, and the Potency was “inactive”.
With CCNC(=O)C1(C)CCN(Cc2ccc(C(=O)OCC)o2)C1 (centres undefined) the Potency was “inactive”.
For O=C(CC[C@H]1O[C@@H](n2ccc(=O)[nH]c2=O)[C@H](O)[C@@H]1O)N[C@H](Cc1ccccc1)C(=O)NCCCN1CCCC1=O, the Potency was “inactive”.
With COC(=O)CN(c1nc(C)c(Cl)c(OC)n1)S(=O)(=O)c1ccc(C)cc1 the Potency was 10 µM (active).
CC(C)Nc1nc(N(c2ccccc2)c2ccccc2)nc(-n2ccnc2)n1 was tested, and the Potency was “inactive”.
For O=C(COC(=O)c1cncc(Br)c1)Nc1ccc(S(=O)(=O)N2CCOCC2)cc1, the Potency was “inactive”.
Cc1cccc(-c2cnc(C(O)c3cc(C)cc(C)c3)[nH]2)c1 (centres undefined) was tested, and the Potency was “inactive”.
CCOC1=C2CN(S(=O)(=O)c3ccc(C)cc3)[C@H](c3cccs3)C[C@H]2[C@H]2C(=O)N(c3ccccc3)C(=O)[C@H]2C1 was tested, and the Potency was “inactive”.
In the case of N#Cc1ccc(Oc2cc(C(F)(F)F)nc(-c3ccccn3)n2)cc1, the Potency was “inactive”.
For CCOc1ccc(S(=O)(=O)Nc2ccc(C(=O)NCCCN3CCCC3=O)cc2)cc1, the Potency was “inactive”.
In the case of O=c1cc(Cn2nnc(-c3ccc(Cl)cc3)n2)nc2sccn12, the Potency was “inactive”.
With CCCn1c(C)cc(C(=O)COC(=O)c2c(C)nn(-c3ccccc3)c2C)c1C the Potency was 10 µM (active).
COc1ccc2c(c1)C=CC1(O2)N(CCO)c2ccccc2C1(C)C (centres undefined) was tested, and the Potency was 2.51 µM (active).
O=C(Nc1ccc(Cl)cn1)c1ccc2c(c1)OCCO2 was tested, and the Potency was 7.08 µM (active).
For C=C(Br)Cn1c(CCCC)nc2ccccc21, the Potency was 2.82 µM (active).
CC1=C(C(=O)N2CCOCC2)CC(CC(=O)NCCCN(C)C)C(=O)N1Cc1ccc(C(C)(C)C)cc1 (centres undefined) was tested, and the Potency was “inactive”.
In the case of CCn1c(SCC(=O)NC2CCCC2)nnc1-c1ccoc1C, the Potency was “inactive”.
For CC(=O)OC[C@@H]1CN(Cc2ccccc2)C[C@H](n2cnc3c(NCc4ccco4)ncnc32)O1, the Potency was “inactive”.
With Cc1ccccc1OS(=O)(=O)c1cccc([N+](=O)[O-])c1 the Potency was “inactive”.
In the case of CCCOc1ccc(NC(=O)CC2C(=O)N(c3ccccc3)C(=O)N2Cc2ccco2)cc1 (centres undefined), the Potency was “inactive”.
For CCCCN1C(=O)C(CC(=O)NC(c2ccccc2)c2ccccc2)CC(C(=O)N2CCOCC2)=C1C (centres undefined), the Potency was “inactive”.
CC(C)CNC(=O)C1(C)CCCN1C(=O)CSc1ccccc1 (centres undefined) was tested, and the Potency was “inactive”.
With COC(=O)c1ccc2c(c1)S(=O)(=O)NC2C (centres undefined) the Potency was “inactive”.
With COc1ccc(C2=Nc3ccccc3NC(=O)C2N(C(=O)c2cc3ccccc3[nH]2)c2ccccc2)cc1 (centres undefined) the Potency was “inactive”.
CCN1C(=O)[C@@H]2[C@@H]3CN(S(=O)(=O)c4ccccc4C)[C@@H](c4ccc(Cl)cc4)[C@@H]3C(=O)C[C@@H]2C1=O was tested, and the Potency was “inactive”.
In the case of NCCCCC(C(=O)O)N(C(=O)OCc1ccccc1)C(=O)OCc1ccccc1 (centres undefined), the Potency was “inactive”.
Cc1cccc(N(CC(=O)N2CCCC2)S(C)(=O)=O)c1C was tested, and the Potency was “inactive”.
For O=C(Cc1ccc(-c2ccccc2)cc1)NC(c1ccccc1)c1ccccc1, the Potency was “inactive”.
In the case of COc1ccccc1CNC(=O)Cn1cc2c(n1)CCCC2, the Potency was “inactive”.
C=CCN1CCN(c2ccncc2S(=O)(=O)N2CCN(C)CC2)CC1 was tested, and the Potency was “inactive”.
CCc1ccc(OCC(=O)NCC(c2ccc(Cl)cc2)N2CCCCC2)cc1 (centres undefined) was tested, and the Potency was 8.91 µM (active).
CCCNC(=O)c1cc2c(c(-c3cccc(-c4ccc(C#N)cc4)c3)n1)[C@@H](CCO)N(C(=O)CC)C2 was tested, and the Potency was “inactive”.
For Cc1cc2ncn(CCCCOc3ccccc3)c2cc1C, the Potency was 10 µM (active).
With COc1cccc(-c2cnc3c(NC(C)=O)cc(-c4cccc(NC(C)=O)c4)cn23)c1 the Potency was “inactive”.
For CCCNC(=O)C1(C)CCN(C(=O)c2cc(F)ccc2C)C1 (centres undefined), the Potency was “inactive”.
In the case of Clc1ncn(CCOc2ccccc2)c1Cl, the activity change, negative = inhibition was 15.4% [at 0.307 µM] (inactive).
For CCNC(=O)CCc1nc(-c2ccc(C(C)(C)C)cc2)no1, the Potency was 7.94 µM (active).
c1ccc2c(CNn3cnnc3)cccc2c1 was tested, and the Potency was “inactive”.
With COc1cccc(CNc2nc3cc(-c4csc5ccccc45)sc3c(=O)n2C)c1 the Potency was “inactive”.
For CCCNC(=S)N1CCC(NC(=O)c2ccc(OC)cc2)CC1, the Potency was “inactive”.
For Cc1ccc(S(=O)(=O)N[C@H]2CCC[C@@H]2O)cc1, the Potency was “inactive”.
For Cc1cccc(C)c1NC(=O)CN1CCN(c2ccc(F)cc2)CC1, the Potency was “inactive”.
COc1ccc(OC)c(C(O)c2ncc(-c3cccc(C(F)(F)F)c3)[nH]2)c1 (centres undefined) was tested, and the Potency was “inactive”.
COc1cc(C(=O)NC2CCN(Cc3ccccc3)CC2)cc(Cl)c1OC(C)C was tested, and the Potency was 10 µM (active).
With CCOc1ccc(NC(=O)CCS(=O)(=O)c2cccc3nsnc23)cc1 the Potency was “inactive”.
For C[C@H]1CN([C@@H](C)CO)C(=O)c2cc(Br)cnc2O[C@H]1CN(C)S(=O)(=O)c1cccs1, the Potency was “inactive”.
With CN1c2ccc([N+](=O)[O-])cc2C(C)(C)C12C=Cc1cc(C(=O)O)ccc1O2 (centres undefined) the Potency was “inactive”.
With CN1/C(=c2/s/c(=C3/C(=O)N(c4ccccc4)NC3=Nc3ccccc3)n(C)c2=O)C(C)(C)c2ccccc21 the Potency was 1.41 µM (active).
In the case of COc1ccc(C(C)C)cc1-c1ccc2nncn2c1, the Potency was “inactive”.
CCCNC(=O)C1(C)CCN1C(=O)C1(c2ccccc2)CC1 (centres undefined) was tested, and the Potency was “inactive”.
FC(F)(F)c1cccc(Cc2noc(CN3CCC(N4CCCCC4)CC3)n2)c1 was tested, and the Potency was 5.62 µM (active).
For CCOc1ccc(/C=N/NC(N)=S)cc1, the Potency was “inactive”.
O=C(c1ccccc1)C(O)(CN1CCCCC1)c1ccccc1 (centres undefined) was tested, and the Potency was “inactive”.
In the case of COc1ccc(C(=O)OCC(=O)Nc2cc(C)on2)cc1F, the Potency was “inactive”.
For COc1cccc(-c2cc(NC(C)=O)c3ncc(-c4cccc(C(C)=O)c4)n3c2)c1, the Potency was “inactive”.
In the case of CCC(=O)N1Cc2cc(C(=O)NCc3cccc(F)c3)nc(-c3cccc(C4=CCCC4)c3)c2[C@H]1CCO, the Potency was “inactive”.
For COC(=O)N/N=C/c1cn(CCCOc2ccc(C)cc2)c2ccccc12, the Potency was 8.91 µM (active).
